# Reference: PubChem BioAssay (NCATS)
# Results filed as inconclusive are left out. Entries that show only a call come without a potency. Calls of active or inactive are those of the source. Calls come from the whole dose curve; as a rule, active = well fitted curve in the direction sought with a large enough effect; inconclusive = small, poorly fitted or top-dose-only effect, or another doubt; inactive = no such curve, though single readings can be large or run the other way.
# Assay: qHTS for differential inhibitors of proliferation of Plasmodium falciparum line 3D7 (AID 1876)
# Settings: P. falciparum 3D7 proliferation inhibition; series mostly up to 28.7 µM
# Potency is the fitted concentration of half-maximal effect.
row,SMILES,Potency
1,C[N+](C)(C)CCCCCCCCCC[N+](C)(C)C,0.355 µM (active)
2,CC[C@H]1CN2CCc3cc(OC)c(OC)cc3[C@@H]2C[C@@H]1C[C@H]1NCCc2cc(OC)c(OC)cc21,0.0794 µM (active)
3,NC(N)=NC(=O)c1nc(Cl)c(N)nc1N,11.2 µM (active)
4,O=C(O)c1nn(Cc2ccc(Cl)cc2Cl)c2ccccc12,inactive
5,COC(=O)C1=CCCN(C)C1,inactive
6,COc1ccc(C(=O)N2CCCC2=O)cc1,inactive
7,CNC(=O)Oc1ccc2c(c1)[C@]1(C)CCN(C)[C@@H]1N2C,4.47 µM (active)
8,NC(N)=N/N=C/c1c(Cl)cccc1Cl,6.31 µM (active)
9,NC(=O)CN1CCCC1=O,inactive

# Assay: qHTS for differential inhibitors of proliferation of Plasmodium falciparum line D10 (AID 1877);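 note: parasites grown with compound for 72 h before DNA staining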
# Settings: series mostly up to 28.7 µM
row,SMILES,Potency
1,C[N+](C)(C)CCCCCCCCCC[N+](C)(C)C,1.26 µM (active)
2,CC[C@H]1CN2CCc3cc(OC)c(OC)cc3[C@@H]2C[C@@H]1C[C@H]1NCCc2cc(OC)c(OC)cc21,0.141 µM (active)
3,NC(N)=NC(=O)c1nc(Cl)c(N)nc1N,8.91 µM (active)
4,O=C(O)c1nn(Cc2ccc(Cl)cc2Cl)c2ccccc12,inactive
5,CC(N)C(=O)OC(C)(C)Cc1ccc(Cl)cc1 (stereo unspecified),inactive
6,CCCCCCCCC(=O)NCc1ccc(O)c(OC)c1,inactive
7,COC(=O)C1=CCCN(C)C1,inactive
8,COc1ccc(C(=O)N2CCCC2=O)cc1,inactive
9,c1ccc2nc(N3CCNCC3)ccc2c1,inactive
10,CNC(=O)Oc1ccc2c(c1)[C@]1(C)CCN(C)[C@@H]1N2C,4.47 µM (active)
11,NC(N)=N/N=C/c1c(Cl)cccc1Cl,11.2 µM (active)
12,NC(=O)CN1CCCC1=O,inactive
